About 83,000 compounds went through this panel and 20% of them were active in at least one assay; those are over-represented in the sample as a whole.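 Step 1: grow cells in 96-well plates. Step 2: add test compound at a single concentration. Step 3: incubate 48 h. Step 4: record percent growth.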 Values without a mark were called inactive. Calls of active or inactive are those of the source. Rule for the calls: active = growth percent below 10; inactive = the rest.

This note sets out measurements from PubChem BioAssay (NCI).

Assay in all cases: NCI-60 one-dose screen, 48 h (100 = growth as untreated, 0 = no growth, -100 = all killed)
Holding throughout (conditions): 10 µM

For test [1], the system named is DU-145 prostate.
Test [2] concerns K-562 leukemia.
Test [3] concerns MALME-3M melanoma.
Test [4] concerns MDA-MB-231 breast.
Test [5] deals with SF-268 CNS.
Test [6] has as its system SF-295 CNS.
Test [7] deals with SF-539 CNS.
Test [8] relates to UACC-257 melanoma.
The test system of test [9] is M14 melanoma.

Regarding `Cc1noc2c(Cc3ccccc3)nn(CC(=O)N/N=C/c3ccc(Cl)cc3)c(=O)c12`, the growth was 68.9% in test [1]; 93.7% in test [2]; 34.4% in test [3]; 5.74% (active) in [4]; 59.8% in test [5]; 38.8% in [6]. Besides, the growth in [7] is 67.7%; in [8] it was 96%; in [9], 94.4%.
As for `CC(=O)NS(=O)(=O)c1ccc(NC(=O)CSC2=NC(c3ccccc3)C(C(C)=O)=C(C)N2)cc1` (stereo unspecified), the growth in test [1] was 120%; in test [2] it was 104%; in [3] it was 103%; in [4], 110%; in test [5], 107%; in [6], 101%. The growth in test [7] was 107%; in [8], 106%; in [9] it was 107%.
In the case of `CN1CCN(c2ccc(C(=O)/C=C/c3cc(C(F)(F)F)ccc3Cl)cc2)CC1`, the growth in test [1] was -62.5% (active); in [2], 2.76% (active); in test [3], -95.4% (active); in test [4], -95.1% (active); in [5], 1.69% (active); in test [6], -89.3% (active). Also, the growth in test [7] is -100% (active); in [8] it was -79.7% (active); in test [9], -84.9% (active).
`CC(C)C1=C[C@@]23CC[C@@H]4[C@](C)(CCC[C@]4(C)C(=O)NCc4ccccc4)[C@H]2C[C@@H]1[C@H]1C(=O)CCC(=O)[C@H]13`: the growth is 98.1% in test [1]; 55.7% in test [2]; 95.5% in [3]; 86.5% in test [4]; 80.4% in [5]; 83.1% in test [6]. For the same compound, the growth in [7] is 72.2%; in [8], 77.6%; in test [9], 86.9%.
For the compound `COc1ccc(/C=C/C(=O)c2ccc(NC(=O)CN3C(=O)NC(C)(c4ccccc4)C3=O)cc2)cc1` (stereo unspecified), the growth is 87.7% in test [1]; 60.2% in test [2]; 90.5% in test [3]; 87% in test [4]; 67.3% in [5]; 76.1% in [6]. Moreover, the growth in test [7] was 80%; in test [8], 92.4%; in [9] it was 87.9%.
With `O=c1[nH]c2ccccc2cc1CSc1ccc(Nc2nccc(-c3ccc4ccccc4c3)n2)cc1`, the growth in test [1] was 25.5%; in test [2], 64%; in test [3], 39%; in test [4], 30.5%; in test [5], 72.1%; in test [6], 89.6%. Besides, the growth in [7] is 16.1%; in [8], 105%; in test [9], 69.8%.
Regarding `CCCn1c(=O)c2[nH]c(-c3ccc(OCc4nc5ccc(C#N)cc5[nH]4)cc3)nc2n(CCC)c1=O`, the growth in test [1] is 79%; in test [2], 41.6%; in test [3], 73.2%; in test [4], 30.8%; in [5] it was 80.4%; in test [6], 76.7%. Further, the growth is 64.9% in [7], 99.5% in test [8] and 99.6% in test [9].
As for `O=C(N/C(=C1/OCCN1Cc1ccccc1)[P+](c1ccccc1)(c1ccccc1)c1ccccc1)c1ccccc1`, the growth in test [1] was -15.1% (active); in test [2], 8.08% (active); in test [3], -60.6% (active); in test [4], 0.242% (active); in test [5] it was 21.1%; in [6], 31.4%. For the same compound, the growth in test [7] was 25.3%; in [8], -4.84% (active); in [9], 19.4%.
As to `O=C(Nc1ccc(Cl)c([N+](=O)[O-])c1)Nc1ccc(Cl)c([N+](=O)[O-])c1`, the growth in [1] is 18.4%; in test [2] it was 19.8%; in [3] it was -11.2% (active); in test [4] it was 17.5%; in test [5], 18%; in test [6], 0.239% (active). Besides, the growth was 11.4% in test [7], 36.9% in [8] and 18.6% in [9].
As to `Clc1cccc(N/N=C/c2c[nH]c3ccccc23)n1`, the growth in test [1] was 48.7%; in test [2] it was 13.8%; in [3], 50.6%; in test [4] it was -0.126% (active); in [5], 19.9%; in [6] it was 49.5%. For the same compound, the growth in test [7] was 6.26% (active); in [8], 68%; in test [9], 43.6%.
Regarding `COc1ccc(CN2[C@@H](C(=O)NCc3ccc(C(=O)NO)cc3)Cc3c([nH]c4ccccc34)[C@@H]2C)cc1`, the growth in test [1] was 18.6%; in [2] it was 12%; in test [3], 0.926% (active); in test [4] it was 13%; in test [5], 24.8%; in test [6], 6.57% (active). The values for the growth in test [7], in [8] and in test [9] were 17.2%, 32.1% and 23.3%, respectively.
Turning to `O=C(CNc1nc(-c2ccccc2)cs1)Nc1ccc(Cl)cc1`, the growth in test [1] is -93.3% (active); in test [2], -16.4% (active); in [3] it was -90.3% (active); in test [4], -94.3% (active); in test [5], -49% (active); in test [6], -96.9% (active). In addition, the growth in test [7] was -98.8% (active); in test [8], -78.8% (active); in [9], -90.9% (active).
Regarding `COc1ccc(C2N(c3ccc(Br)cc3)N=C(C(C)=O)N2[C@H]2[C@H](OC(C)=O)O[C@H](COC(C)=O)[C@@H](OC(C)=O)[C@@H]2OC(C)=O)cc1` (stereo partly specified), the growth was 85.7% in test [1]; 65% in test [2]; 93.4% in test [3]; 72.1% in test [4]; 74.9% in test [5]; 64.1% in test [6]. The growth is 80.7% in test [7], 89.9% in test [8] and 81.5% in test [9].
For `Cc1ccc2nc(-c3ccc(-c4nnc(SCC(=O)Nc5ccc(Br)cc5)o4)cc3)[nH]c2c1`, the growth is 82.9% in test [1]; 7.89% (active) in test [2]; 87.1% in test [3]; 77.9% in test [4]; 80.6% in test [5]; 63.8% in test [6]. Also, the values for the growth in test [7], in [8] and in test [9] were 68.3%, 96.5% and 66.6%, respectively.
